High-throughput results: PubChem BioAssay, National Center for Advancing Translational Sciences (NCATS)
gsp agonist: agonists of gsp mutant (McCune-Albright syndrome). AID 624287. Potency, µM (titrated, usually from 76.9 µM), for inactives: at the top dose activation (cAMP increase), hits mostly activators. gsp mutant cells, cAMP HTRF, 30 min. 0.13% of 340,000 active; active = well fitted activation curve with a large enough effect; inconclusive = small, poorly fitted or top-dose-only effect, or another doubt; inactive = no such curve, though single readings can be large or run the other way; cell line not stated here;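 note: phosphodiesterase inhibitor Ro 20-1724 added with compounds to block cAMP breakdown; potency is the fitted concentration of half-maximal effect; nearly all actives have a fitted effect of over 60% in size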
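Cells in DMEM/10% FBS with G418 were pretreated with compounds in DMSO plus […] (300 uM stock) for 30 min at 37C. cAMP was measured by HTRF (cAMP-d2 plus anti-cAMP antibody-K) after 30 min at room temperature.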
RXFP1 antagonist: antagonists of human relaxin receptor RXFP1 | Q9HBX9 | HEK293-RXFP1, relaxin-stimulated cAMP HTRF, 30 min; hits give low values | activity change, negative = inhibition, % at 57.5 µM | 0.59% of 350,000 active;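 active = activity change of -60% or lower, but not beyond a set lower limit; inconclusive = change between -60% and -40%, or beyond the set limit; inactive = change above -40%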; note: % is set by controls: 0 for no effect and ±100 for the full control effect
Target sequence (Q9HBX9 whole entry, looked up): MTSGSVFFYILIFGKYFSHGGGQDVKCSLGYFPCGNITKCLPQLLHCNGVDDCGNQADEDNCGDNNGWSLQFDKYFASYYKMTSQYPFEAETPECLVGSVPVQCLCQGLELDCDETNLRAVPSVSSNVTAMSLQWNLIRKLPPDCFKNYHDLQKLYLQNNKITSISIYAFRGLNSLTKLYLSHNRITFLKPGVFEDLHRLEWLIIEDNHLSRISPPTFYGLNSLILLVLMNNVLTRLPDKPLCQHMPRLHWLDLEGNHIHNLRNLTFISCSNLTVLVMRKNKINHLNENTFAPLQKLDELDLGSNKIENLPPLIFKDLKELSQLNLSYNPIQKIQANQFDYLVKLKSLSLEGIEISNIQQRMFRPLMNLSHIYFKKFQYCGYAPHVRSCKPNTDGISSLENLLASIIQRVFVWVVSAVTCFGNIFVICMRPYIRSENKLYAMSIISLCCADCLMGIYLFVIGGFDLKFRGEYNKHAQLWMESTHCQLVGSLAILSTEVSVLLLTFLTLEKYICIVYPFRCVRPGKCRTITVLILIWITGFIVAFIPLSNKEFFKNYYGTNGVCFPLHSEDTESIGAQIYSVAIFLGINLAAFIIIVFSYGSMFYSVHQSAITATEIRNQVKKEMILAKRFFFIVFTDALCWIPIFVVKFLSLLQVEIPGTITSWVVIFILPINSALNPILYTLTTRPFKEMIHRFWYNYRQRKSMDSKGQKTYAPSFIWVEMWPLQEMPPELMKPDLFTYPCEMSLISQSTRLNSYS
RXFP1 agonist: agonists of human relaxin receptor RXFP1 | Q9HBX9 | HEK293T-RXFP1 cAMP TR-FRET, 30 min; response scale: percent of porcine relaxin response, buffer zero | Potency, µM (highest dose often 57.5 µM), inactives show top-dose activation, usual class: activators | 0.3% of 370,000 active | AID 2676; active = well fitted activation curve with a large enough effect; inconclusive = small, poorly fitted or top-dose-only effect; note: potency is the fitted concentration of half-maximal effect; % is set by controls: 0 for no effect and ±100 for the full control effect; nearly all actives have a fitted effect of over 60% in size
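Agonist response is measured as cAMP accumulation in an RXFP1-transfected HEK293T line under PDE4 inhibition. Values are scaled between buffer-only and 29 nM porcine relaxin, and EC50s come from standard Hill equation fits.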
TSHR antagonist: blocks TSH signaling through the human TSH receptor; P16473; activity change, negative = inhibition, % at 11.5 µM; AID 504810; 0.2% of 330,000 active; TSHR-expressing cells, TSH-stimulated cAMP HTRF, 2 h; hits give low values;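 active = activity change below a set negative limit, meaning inhibition stronger than a set level, cut at about -70% in these data; inconclusive = activity change between two set negative limits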; note: % is set by controls: 0 for no effect and ±100 for the full control effect
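Freshly harvested TSHR cells receive pin-tooled compound, then EC80 TSH at 4nM final. After 2 hours at 37 deg C, antibody in lysis buffer and cAMP-d2 are added; 30 minutes at ambient temperature precede the HTRF read.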
gsp antag: antagonizes gsp, the McCune-Albright syndrome mutation | gsp-mutant cells, cAMP HTRF, 30 min | AID 624288 | 0.4% of 340,000 active | Potency, µM (top dose mostly 76.9 µM), for the others: at the highest dose activity change, negative = inhibition, most hits filed as inhibitors; calls by dose curve; cell line not stated here;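 note: intracellular cAMP measured with PDE inhibitor Ro 20-1724 present during compound exposure; potency is the fitted concentration of half-maximal effect; % is set by controls: 0 for no effect and ±100 for the full control effect; nearly all actives have a fitted effect of over 65% in size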
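G418-selected cells were plated in DMEM/10% FBS for 16-24 h at 37C, then treated with compounds plus the PDE inhibitor […] (300 uM solution added) for 30 min at 37C. Intracellular cAMP was measured by HTRF after 30 min lysis at room temperature.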
An asterisk follows results filed as active; ? = inconclusive; nt = no result given; [ ] = another dose, or the depositor's remark. A selection: hits, their analogues and other compounds. The true share with any hit is near 1%.

SMILES	gsp agonist	RXFP1 antagonist	RXFP1 agonist	TSHR antagonist	gsp antag
O=C(/C=C\c1ccc2c(c1)OCO2)NC1CC(=O)N(c2cccc(F)c2)C1 (stereo not given)	nt	-9	2%	nt	nt
COc1ccc(S(=O)(=O)N2CCN(Cc3ccc4c(c3)OCO4)CC2)cc1OC	nt	nt	-1%	nt	nt
COc1cccc(/C=N/NC(=O)c2nnn(-c3nonc3N)c2-c2cccs2)c1	?	-6	-3%	24	?
COCCn1c(=S)[nH]c2cc(C(=O)N3CCc4ccccc4C3)ccc2c1=O	-5%[15.4 µM]	-66*	1%	-19	-10%
COc1ccc(/C=N/NC(=O)C(=O)N2CCCC2)cc1	13%[15.4 µM]	-11	1%	1	-11%
CCc1ccc(C2c3c(-c4ccccc4O)n[nH]c3C(=O)N2Cc2ccncc2)cc1 (stereo not given)	nt	-83*	-1%	nt	nt
c1ccc(C(O[C@H]2CCCN(CCc3ccc4c(c3)OCO4)C2)c2ccccc2)cc1	nt	-62*	nt	nt	nt
Cc1ccc(Cl)cc1N1CCN(CCNC(=O)Nc2ccccc2Cl)CC1	nt	nt	2%	nt	nt
COc1ccc(C(=O)Nc2sc3c(c2C#N)CCN(C(C)=O)C3)cc1	-6%	-3	6%	-7	15%
COc1cccc(NC(=O)Nc2nc(-c3ccc(OC)c(OC)c3)cs2)c1	?	-62*	12%	-94*	-19%
Cc1cc(C)c2sc(N(CCCN(C)C)C(=O)COc3ccc(Cl)cc3)nc2c1	18%[15.4 µM]	-72*	0%	11	9%
COc1ccc(S(=O)(=O)NCCc2c[nH]c3ccc(C)cc23)cc1	?	-8	1%	12	32µM*
CC(=O)Nc1scc(-c2ccccc2)[n+]1-c1ccc(C)cc1	41%	0	21%	-6	50µM*
CC1=C(SCc2ccccc2)C(=O)c2ccccc2C1=O	11µM*	?	nt	nt	-12%
CC(C)(C)c1ccc2c(c1)C(=O)c1ccccc1C2=O	10%	-4	1%	-1	-14%
NC(=O)C1CCN(c2nc(-c3ccc(C(F)(F)F)cc3)cs2)CC1	nt	nt	nt	-21	nt
COC(=O)c1ccc2c(=O)n(-c3ccccc3)c(=S)[nH]c2c1	-33%	-99*	-1%	-12	-13%
O=C(CCN1C(=O)/C(=C/c2ccc(F)cc2)SC1=S)NNC(=O)c1ccncc1	-11%	-4	-1%	3	?
CCOc1ccc(NC(=O)CCCc2nnc3n(C)c(=O)c4sccc4n23)cc1	nt	7	?	nt	nt
COc1ccc(-c2csc(/C(C#N)=C\c3ccc(O)c([N+](=O)[O-])c3)n2)cc1OC	-11%[15.4 µM]	5	0%	-72*	-29%
Cc1c(-c2ccccc2Br)nc2ccccc2c1C(=O)O	5%	4	nt	nt	-4%
CCN(CC(=O)Nc1ccccc1C(F)(F)F)C(=O)CN1C(=O)NC2(CCCC2)C1=O	-15%[15.4 µM]	-60*	1%	16	6%
O=C(Nc1ccc(C(=O)N2CCCC2)cc1)c1ccccc1F	14%	-4	0%	2	-3%
O=C(CSc1ncnc2c1oc1ccccc12)c1cccs1	?	1	22µM*	69	-2%
CCN1C(=O)C2(C(C(=O)c3ccc(C)o3)=C(O)C(=O)N2CCCN2CCOCC2)c2ccccc21 (stereo not given)	9%	8	15%	nt	3%
Cc1noc(/C=C/c2ccccc2F)c1S(=O)(=O)N1CCC(C(=O)N2CCOc3ccccc32)CC1	nt	7	0%	nt	nt
CCCOc1ccc(NC(=O)CC2C(=O)N(CC)C(=S)N2CCCN2CCN(Cc3ccccc3)CC2)cc1 (stereo not given)	1%	-65*	2%	2	8%
Cc1ccc(NS(=O)(=O)c2c(C)nc3sccn3c2=O)cc1	-91%	-79*	0%	-9	4%
COc1ccc(-n2nc(C(=O)NCC(=O)NCCCN3CCN(C)CC3)c3ccccc3c2=O)cc1OC	10%	-3	5%	-11	2%
CCN(CC)S(=O)(=O)c1ccc(NC(=O)c2ccc(N(C)S(C)(=O)=O)cc2)cc1	?	-7	0%	-17	-3%
